An excerpt weighted towards active compounds, which were near 7.5% of everything screened.
FLuc modulator = inhibits or activates purified firefly luciferase, miR-21 counter-screen; P08659; purified FLuc, Km substrates, luminescence inhibition; Potency, µM (top dose mostly 57.5 µM), for the others: top-dose activity change, negative = inhibition, usual class: inhibitors; 360,000 tested, 6.9% active; AID 588342;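 further: plate controls were vehicle for no effect and reference inhibitor for full effect; nearly all actives have a fitted effect of over 55% in size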
Target sequence (P08659 whole entry, looked up): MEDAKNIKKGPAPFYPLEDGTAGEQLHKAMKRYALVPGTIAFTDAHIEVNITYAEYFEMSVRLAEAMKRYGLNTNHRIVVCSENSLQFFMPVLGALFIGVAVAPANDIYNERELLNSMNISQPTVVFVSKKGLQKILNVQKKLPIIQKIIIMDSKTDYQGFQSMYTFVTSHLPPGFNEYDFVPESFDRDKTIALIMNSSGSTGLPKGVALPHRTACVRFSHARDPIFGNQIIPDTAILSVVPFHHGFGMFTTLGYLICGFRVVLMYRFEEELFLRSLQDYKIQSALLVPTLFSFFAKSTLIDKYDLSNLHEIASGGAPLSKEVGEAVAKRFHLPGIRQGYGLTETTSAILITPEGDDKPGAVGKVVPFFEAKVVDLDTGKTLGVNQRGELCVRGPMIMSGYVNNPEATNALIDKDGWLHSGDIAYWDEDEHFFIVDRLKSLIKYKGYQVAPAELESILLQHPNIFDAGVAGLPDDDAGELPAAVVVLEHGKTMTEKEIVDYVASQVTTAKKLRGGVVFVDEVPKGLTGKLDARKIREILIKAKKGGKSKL
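Purified P. pyralis luciferase (10nM final) with 10uM D-luciferin and 10uM ATP (Km levels) in 50mM Tris acetate pH 7.5, 10mM Mg acetate, 0.01% Tween-20, 0.05% BSA; qHTS 6-point titration, ~60 µM downward; luminescence read.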
Luc counter = blocks Kinase-Glo luciferase, a counter-screen artifact; Q27757; Kinase-Glo luciferase, ATP luminescence, 8 min; Potency, µM (top dose mostly 38.3 µM), for inactives: at the top dose activity change, negative = inhibition, most hits filed as inhibitors; 200,000 tested, 0.28% active; AID 1379; further: on the % scale 0 is the no-effect control and ±100 the full control effect; nearly all actives have a fitted effect of over 60% in size
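Recombinant Kinase-Glo luciferase, 10 uM ATP (linear range), luciferin; imidazole pH 7.2 / KCl / MgCl2 / Tween / BSA buffer; 8 min RT; luminescence.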
Rab9 prom act = Rab9 promoter activation. Huh7 Rab9 promoter-luciferase reporter, luminescence, 24 h. Potency, µM (doses to about 9.22 µM), for the others: at the top dose activation, negative = inhibition, actives largely listed as activators. 320,000 tested, 2.8% active; further: % of control where 0% means no effect; nearly all actives have a fitted effect of over 60% in size
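Huh7 cells stably carrying a Rab9 promoter-luciferase reporter, 1500 cells per well in OP-MEM I with 10% FBS, treated with compound 24 hours at 37C. Luciferase activity read by luminescence after 10 minutes with Amplite reagent.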
ELG1 genotox = induces genotoxicity in HEK293T cells with luciferase-tagged ELG1; 330,000 tested, 1.3% active; HEK293T ELG1-luciferase reporter, luminescence, 16 h; Potency, µM (top dose mostly 46 µM), inactives show top-dose activity change, positive = activation, most hits filed as activators; further: % of control where 0% means no effect; nearly all actives have a fitted effect of over 60% in size
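16 hr compound incubation (37 °C, 5% CO2) of HEK293T cells carrying luciferase-tagged ELG1; luciferase then measured by ONE-Glo luminescence after 30 min at RT.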
NPC1 promoter act = activates the NPC1 promoter; 320,000 tested, 2.4% active; Huh7 NPC1 promoter luciferase reporter, 24 h; Potency, µM (series often up to 9.22 µM), without a hit: top-dose activation, hits mostly activators; further: % of control where 0% means no effect; nearly all actives have a fitted effect of over 60% in size
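Cells: Huh7 expressing luciferase under the NPC1 promoter, 1500/well. Seeded 2 h, compound added, incubated 24 h at 37 °C. Luciferase reagent, 10 min ambient, then luminescence.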
SMN2 splice enh = enhancers of SMN2 splice variant expression; HEK293 SMN2-luciferase splicing reporter, luminescence, 30-36 h; Potency, µM (doses to about 46.1 µM), inactives show at the top dose activity change, positive = activation, usual class: activators; 210,000 tested, 2.8% active; AID 1458; further: % of control where 0% means no effect; nearly all actives have a fitted effect of over 55% in size
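HEK293 cells carry an SMN2 […]–luciferase reporter in which exon 7 inclusion puts luciferase in frame. Cells were plated 10-12 h before compound addition, then incubated 30-36 h at 37C. ONE-Glo luminescence was read; sodium butyrate at 4.5 mM final served as control.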
An asterisk follows results filed as active. The call rests on the fitted dose curve; in most records, active means well fitted curve in the direction sought with a large enough effect; inconclusive means small, poorly fitted or top-dose-only effect, or another doubt; inactive means no such curve, though single readings can be large; an effect the other way counts as inactive or inconclusive. Potency means the concentration at half of the fitted maximal effect.

N#Cc1ccc(OC(=O)c2cc(-c3ccc4c(c3)OCCO4)on2)cc1 was read as FLuc modulator 21µM*.
O=C(CCc1nc2ccccc2s1)N1CCN(c2ccccc2)CC1 was read as FLuc modulator 3%, Luc counter 2%, Rab9 prom act -3%, ELG1 genotox -12%, NPC1 promoter act 6% and SMN2 splice enh 12%.
For COC(=O)c1ccc(-c2ccc(/C=N/NC(=O)CC3(C)OCCCO3)o2)cc1 the results were FLuc modulator inconclusive, Luc counter 1%, Rab9 prom act inconclusive, ELG1 genotox 9%, NPC1 promoter act inconclusive and SMN2 splice enh 11µM*.
For CCC(=O)Nc1ccc(C(=O)Nc2cccc(C)n2)cc1 the results were FLuc modulator 17µM*, Luc counter -16%, Rab9 prom act 2.5µM*, ELG1 genotox inconclusive and NPC1 promoter act 3.5µM*.
`Cc1ccc(NC(=O)Cn2nc(-c3ccco3)ccc2=O)cc1Cl` gave FLuc modulator -3%, Rab9 prom act 0%, ELG1 genotox -1% and NPC1 promoter act 1%.
O=[N+]([O-])c1cccc2ccc(/C=C/c3ccc(Cl)cc3)nc12 was read as FLuc modulator inconclusive, Rab9 prom act inconclusive, ELG1 genotox -1% and NPC1 promoter act inconclusive.
COc1ccccc1NC(=O)COC(=O)C12CC3CC(CC(Br)(C3)C1)C2 was read as ELG1 genotox 1%.
O=C(Oc1ccc(Cl)cc1)c1cc(-c2ccc3c(c2)OCCO3)on1 was read as FLuc modulator 6µM*.
Screening CCCCCCSc1ccc(-c2nc3ccc(C)cn3c2NCc2ccccc2)cc1OC returned FLuc modulator -2%, Rab9 prom act 1%, ELG1 genotox -3% and NPC1 promoter act -2%.
COc1ccc(CCNC(=O)c2nnn(-c3ccc4c(c3)OCCO4)c2N)cc1OC was read as FLuc modulator 19µM*, Luc counter 3%, Rab9 prom act -5%, ELG1 genotox 10% and NPC1 promoter act 13%.
For O=c1cc(-c2ccccc2O)oc2c1ccc1ccccc12 the results were Luc counter -8%.
`COc1ccc(C(=O)Nn2c(SCc3ccc([N+](=O)[O-])cc3)nc3ccccc3c2=O)cc1` gave FLuc modulator 12µM*, Luc counter -18%, Rab9 prom act 4µM*, ELG1 genotox inconclusive, NPC1 promoter act 2.5µM* and SMN2 splice enh -8%.
`Cc1ccsc1C(=O)OCC(=O)N1CCc2ccccc2C1` gave FLuc modulator 8.5µM*, Luc counter 1%, Rab9 prom act 0.79µM*, ELG1 genotox inconclusive, NPC1 promoter act 2.8µM* and SMN2 splice enh 25µM*.
For CCC(=O)c1ccc(OCc2ccccc2)c(OC)c1 the results were FLuc modulator inconclusive, Luc counter 1%, Rab9 prom act inconclusive, ELG1 genotox inconclusive, NPC1 promoter act inconclusive and SMN2 splice enh 14µM*.
Screening Cc1ccc(NC(=O)C2OCCc3ccccc32)cc1Cl (configuration not stated) returned FLuc modulator 24µM*, Luc counter 0%, Rab9 prom act 11%, ELG1 genotox 11%, NPC1 promoter act 7% and SMN2 splice enh 2%.
For Cc1ccc(-n2c(SCC(=O)N3CCC(C)CC3)nc3c([nH]c4ccccc43)c2=O)cc1 the results were FLuc modulator 6%.
Screening CCN(CC)CCNc1ncnc2c1[nH]c1ccc(OC)cc12 returned FLuc modulator 8%, Luc counter -6%, Rab9 prom act -10%, ELG1 genotox -1%, NPC1 promoter act 0% and SMN2 splice enh -15%.
